Experimental data from PubChem BioAssay (NCATS).
Results filed as inconclusive are left out. Activity calls are given as the source filed them. Calls follow the shape of the dose curve; as a rule, active = well fitted curve in the direction sought with a large enough effect; inconclusive = small, poorly fitted or top-dose-only effect, or another doubt; inactive = no such curve, though single readings can be large; an effect the other way counts as inactive or inconclusive.

Legend:
[1] = target: Nuclear receptor subfamily 1 group I member 3 (Homo sapiens) (UniProt Q14994); assay: qHTS for Constitutive Androstane Receptor (CAR) Agonist screened against the NCATS CANVASS Library (AID 1347373);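 also: every well also contained 1.5 µM PK11195 alongside the test compound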
Chain of Nuclear receptor subfamily 1 group I member 3 (Homo sapiens) (Q14994 whole entry, looked up): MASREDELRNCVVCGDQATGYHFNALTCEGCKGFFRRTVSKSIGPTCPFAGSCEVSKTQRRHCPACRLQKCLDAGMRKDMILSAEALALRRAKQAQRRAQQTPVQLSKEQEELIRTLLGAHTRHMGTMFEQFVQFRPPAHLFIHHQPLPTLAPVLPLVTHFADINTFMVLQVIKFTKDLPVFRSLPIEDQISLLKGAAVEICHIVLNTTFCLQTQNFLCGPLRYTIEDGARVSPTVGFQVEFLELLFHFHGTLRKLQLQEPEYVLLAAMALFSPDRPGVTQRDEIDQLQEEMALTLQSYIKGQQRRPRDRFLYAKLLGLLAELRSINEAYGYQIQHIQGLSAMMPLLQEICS
Procedure, shortened: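 Cells were plated and allowed to attach for 4hr, then dosed with compound in an 11-point series alongside 1.5uM PK11195. After 24hr at 37C, viability was measured fluorometrically and CAR-driven CYP2B6 reporter luminescence was recorded.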

[2] = qHTS for Hypoxia signaling pathway (HIF-1) antagonists against the NCATS CANVASS Library (AID 1347374);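 also: HRE-bla ME-180 cells stimulated with cobalt chloride to stabilize HIF-1alpha; series mostly up to about 38 µM; nearly all actives have a fitted effect of over 60% in size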
Procedure, shortened: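 Antagonism scored as loss of CoCl2-driven (60 uM stock added) HRE beta-lactamase signal, read by CCF4 FRET at 460/530 nm. Compounds were tested in an 11-point series on ME-180 reporter cells for 17 hrs at 37C, with parallel CellTiter-Glo cytotoxicity.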

[3] = qHTS for Hypoxia signaling pathway (HIF-1) agonists against the NCATS CANVASS Library (AID 1347375)
Description: Natural products and their derivatives continue to be wellsprings of nascent therapeutic potential. However, many laboratories have limited resources for biological evaluation, leaving their previously isolated or synthesized compounds largely or completely untested. To address this issue, the Canvass library of natural products was assembled (https://tripod.nih.gov/canvass), in collaboration with academic and industry researchers, for quantitative high-throughput screening (qHTS) across a diverse set of cell-based and biochemical assays. The pure (>85% purity by liquid chromatography/mass spectrometry [LC/MS]) Canvass library of 346 natural products were submitted by 45 academic laboratories and companies around the world. We collected pure natural products to circumvent deconvolution and structure elucidation due to time and resource limitations. The library was formatted into 1536-well plates and evaluated in 50 qHTS (in an 11-pnt concentration series) bioassays with broad scope of disease-relevant mechanisms. The resulting data set from 50 different assays was then systematically analyzed to identify overall trends and specific natural products with interesting biological activities. […] The compounds were also tested for auto fluorescence that may interfere with the biological target readout resulting in potential false positives and/or negatives. […]

[4] = qHTS for H2AX Agonists against the NCATS CANVASS Library (AID 1347378)
Procedure, shortened: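 CHO-K1 cells (1000/well, overnight at 37C) exposed to compounds at several concentrations for 3 hr at 37C, 0.76% DMSO final. Lysates read by TR-FRET (phospho-H2AX S139 Eu-cryptate antibody / H2AX-d2 antibody) after 24 hr at room temperature; 665/615 nm ratio.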

[5] = qHTS for Inflammasome Signaling Inhibitors: IL-1-beta AlphaLISA screen against the NCATS CANVASS Library (AID 1347379);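 also: human THP-1 cells primed with LPS then triggered with ATP; secreted IL-1B measured as AlphaLISA emission at 615 nm; lower signal means less IL-1B release which is the wanted effect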
Procedure, shortened: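 Secreted IL-1B from human THP-1 cells quantified by AlphaLISA 16 hr after compound addition (final up to 57.5 uM). A 1 hr compound pretreatment preceded inflammasome activation with 250 ng/mL LPS plus 1.25 mM ATP (final).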

[6] = qHTS for Antimalaria activity screened against the NCATS CANVASS Library (AID 1347380);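 also: Plasmodium falciparum strain Dd2 asexual parasites grown in red blood cells; series mostly up to about 29 µM; nearly all actives have a fitted effect of over 40% in size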
Procedure, shortened: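 Compounds are titrated over 11 concentrations onto Dd2 parasite cultures (0.3% parasitemia, 2.5% hematocrit). Growth over 72 h at 37C in low oxygen is measured as SYBR Green DNA fluorescence after lysis.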

[7] = Inflammasome Signaling qHTS Counterscreen: IL-1-beta AlphaLISA counterscreen against the NCATS CANVASS Library (AID 1347381);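 also: cell-free check with purified IL-1β in medium and no THP-1 cells; series mostly up to about 57 µM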
Procedure, shortened: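 Purified IL-1-beta (4 pg/well) + compound, 11-pt conc. series; acceptor beads 6 ug/mL + biotin-Ab 0.6 nM final, 1 h RT; SA-donor 24 ug/ml final, 30 min dark RT; read ex 680/em 615.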

[8] = Cytotoxicity qHTS for assessment of Hepg2 cells membrane integrity screened against the NCATS CANVASS Library (AID 1347387)
Procedure, shortened: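 Cells were seeded at 2000 per well and left overnight to attach. Compounds were pin-transferred to give 0.59 nM - 46 uM in an 11-point series and incubated 5 hr at 37C. CytoTox-ONE reagent was added and, after 10 min at room temperature, fluorescence (ex 560, em 590 nm) was read.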

[9] = 10-beta competent E. coli microbial cell viability qHTS against the NCATS CANVASS Library (AID 1347376); also: series mostly up to about 46 µM
Description: Natural products and their derivatives continue to be wellsprings of nascent therapeutic potential. However, many laboratories have limited resources for biological evaluation, leaving their previously isolated or synthesized compounds largely or completely untested. To address this issue, the Canvass library of natural products was assembled (https://tripod.nih.gov/canvass), in collaboration with academic and industry researchers, for quantitative high-throughput screening (qHTS) across a diverse set of cell-based and biochemical assays. […] The library was formatted into 1536-well plates and evaluated in 50 qHTS (in an 11-pnt concentration series) bioassays with broad scope of disease-relevant mechanisms. The resulting data set from 50 different assays was then systematically analyzed to identify overall trends and specific natural products with interesting biological activities. […] The BacTiter-Glo microbial cell viability assay is a homogeneous method for determining the number of viable bacterial cells in culture based on quantitation of the ATP present. […] The homogeneous assay procedure involves adding a single reagent (BacTiter-GloTM Reagent) directly to bacterial cells in medium and measuring luminescence. […]

[10] = DH5-alpha competent E. coli microbial cell viability qHTS against the NCATS CANVASS Library (AID 1347377)
Procedure, shortened: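 Bacteria were dispensed at 0.2 OD, then compounds were pin-transferred. Plates were incubated overnight at 37C, after which BacTiter-Glo was added and luminescence measured 20 min later.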

Measured: outcome

O=c1c(O)c(-c2ccc(O)c(O)c2)oc2cc(O)ccc12
not listed: [9] | [10]
inactive: all other assays above

C=C(C)[C@@H]1CC[C@]2(C(=O)O)CC[C@]3(C)[C@H](CC[C@@H]4[C@@]5(C)CC[C@H](O)C(C)(C)[C@@H]5CC[C@]43C)[C@@H]12
not listed: [2] | [6]
inactive: all other assays above
